This is a sample that favours compounds with a hit; in the whole collection about 15% have one here.
Sm TGR block: blocks Schistosoma mansoni thioredoxin glutathione reductase; purified TGR, DTNB reduction, TNB absorbance 405 nm; Potency, µM (doses to about 114 µM), inactives show at the highest dose activity change, negative = inhibition, most hits filed as inhibitors; actives 3% (n = 360,000); AID 485364; also: potency is read from the fitted curve at half-maximal effect; % is scaled to controls: 0 for no effect and ±100 for the full control effect; nearly all actives have a fitted effect of over 60% in size
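TGR 20 nM + NADPH 100 uM (dispensed conc.), cpd preinc 15 min RT; start with NADPH (500 uM addition) then DTNB (15 mM addition). Kinetic TNB absorbance, 405 nm filter. Four-parameter Hill fit across titration.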
HCMV inh: inhibitors of human cytomegalovirus; HFF cells, HCMV-luciferase reporter, 72 h; hits give low values; activity change, negative = inhibition, % at 57.5 µM; actives 4.5% (n = 410,000); AID 1259415; in the data active = activity change below about -60%; inconclusive = no clear call, values can overlap the other calls; inactive = above about -39%; also: % is scaled to controls: 0 for no effect and ±100 for the full control effect
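Steps: HFFs plated, 16 h 37C; compounds added; HCMV-luciferase added to MOI 1 PFU/cell; 72 h 37C; OneGlo reagent, 5 min room temperature; luminescence read, normalized to controls.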
Pf growth 48h: P. falciparum growth inhibition at 48 hours (one generation); P. falciparum luciferase growth in erythrocytes, 48 h; Potency, µM (highest dose often 28.7 µM), inactives show at the top dose activity change, negative = inhibition, hits mostly inhibitors; actives 5.9% (n = 310,000); also: potency is read from the fitted curve at half-maximal effect; % is scaled to controls: 0 for no effect and ±100 for the full control effect
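Firefly luciferase activity from engineered P. falciparum reports growth; inhibitors lower the luminescent signal. Cultures contained 2% hematocrit erythrocytes at 0.1% final parasitemia.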
HCV inh: inhibitors of hepatitis C virus infection. AID 651820. Potency, µM (titrated, usually from 41.8 µM), inactives show top-dose activity change, negative = inhibition, actives largely listed as inhibitors. Huh7.5.1 HCVcc-Cre infection, luciferase reporter, 44 h. actives 3.4% (n = 340,000); also: potency is read from the fitted curve at half-maximal effect; % is scaled to controls: 0 for no effect and ±100 for the full control effect
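Seed cells (1,000/well) for 4 h; treat with compound and infect with HCVcc-Cre, moi about 0.5. Incubate 44 h, then detect luciferase activity.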
SARS PLP yeast: SARS-CoV PLP inhibition in yeast; S. cerevisiae expressing SARS-CoV PLpro, growth rescue; Potency, µM (doses to about 32.9 µM), inactives show at the highest dose activity, positive = growth rescue, usual class: activators; actives 0.19% (n = 330,000); calls by dose curve; also: potency is read from the fitted curve at half-maximal effect; 0% is about no effect; nearly all actives have a fitted effect of over 55% in size
Pf growth 96h: inhibits malaria parasite growth, 96 h. P. falciparum luciferase reporter growth, 96 h. Potency, µM (series often up to 28.7 µM), without a hit: at the highest dose activity change, negative = inhibition, most hits filed as inhibitors. actives 6.9% (n = 320,000). AID 504834; also: potency is read from the fitted curve at half-maximal effect; % is scaled to controls: 0 for no effect and ±100 for the full control effect
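P. falciparum expressing integrated firefly luciferase, in erythrocytes at 2% hematocrit, 0.05% parasitemia, incubated with compounds 96 h at 37 C, 5% CO2. Growth inhibition read as loss of luminescence; two-generation exposure targets delayed-death apicoplast inhibitors.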
The depositor's hits bear a star; ? = inconclusive; · = no result given; ! = repeats disagree; [ ] = remark or other dose. Unless noted, calls follow the shape of the dose curve; as a rule, active = well fitted curve in the direction sought with a large enough effect; inconclusive = small, poorly fitted or top-dose-only effect, or another doubt; inactive = no such curve, though single readings can be large; an effect the other way counts as inactive or inconclusive.

SMILES	Sm TGR block	HCMV inh	Pf growth 48h	HCV inh	SARS PLP yeast	Pf growth 96h
CCc1ccc(N=C2NC(=O)/C(=C/c3cc(OC)c(O)c(OC)c3)S2)cc1	2.7%	?	?	?	-2.1%	-29.5%
COc1ccc(CCNC(=O)CC2Nc3ccccc3NC2=O)cc1OC (stereo unspecified)	5.9%	-25.5	?	13.8%	5.3%	1.47µM*
Nc1c(C(=O)OCC2CCCO2)c2nc3ccccc3nc2n1Cc1cccs1 (stereo unspecified)	-2.7%	-16.5	?	-27.2%	-16.5%	3.7µM*
Brc1ccc(-[n+]2c(-c3ccccc3)cc(-c3ccccc3)cc2-c2ccccc2)cc1	-21.1%	-98.2*	1.85µM*	?	-8.1%	0.828µM*
CCCn1c(SCC(=O)N2CCCCC2)nnc1C(C)C	-2.5%	?	13.6%	1.3%	-1.0%	13.5%
CC(C)(C)c1ccc(Oc2ccc(NC(=O)c3ccccc3C(=O)O)cn2)cc1	?	-62.6*	?	?	-1.9%	5.0%
COc1ccc(-c2cn(-c3ccc(C)cc3)c(S(=O)(=O)CC(=O)Nc3ccc(F)cc3)n2)cc1	-3.2%	22.1	·	·	·	·
CC(C)(C)c1ccc(NC(=O)CSc2n[nH]c(=O)n2-c2cccnc2)cc1	3.8%	20.8	-4.2%	-0.7%	-0.3%	2.2%
CCCCCCOc1ccc(-c2nc3ccc(Br)cc3c(=O)o2)cc1	-4.2%	-0.7	·	·	·	·
CCOc1ccc(S(=O)(=O)N2Cc3ccccc3CC2C(=O)Nc2ccc(NC(C)=O)cc2)cc1 (stereo unspecified)	1.2%	29.1	·	·	·	·
Cc1ccc(SC[C@H](Cc2ccccc2)N2CCN(CC(C)C)CCC2=O)cc1	25.1µM*	55.2	?	-21.5%	-1.0%	?
CCN(CC)c1ccc(/C=N/Nc2ccc(C)cc2)c(O)c1	3.98µM*	-20.1	-3.9%	3.4%	?	?
CCOc1cc(CN2CCSCC2)ccc1O	39.8µM*	-16.8	-9.3%	-12.7%	-0.7%	?
COc1cc2c(cc1NC(=O)Nc1ccc(F)cc1)oc1ccccc12	-8.2%	-65.6*	-56.1%	?	2.4%	?
Cc1cc(C)nc(Nc2nc3ccccc3s2)n1	-0.2%	202.9	154.7%	28.5%	-7.2%	1.65µM*
CC(Sc1nc(NCc2ccccc2)nc(N(C)C)n1)C(=O)Nc1ccccc1 (stereo unspecified)	15.5%	-105.1*	?	?	3.4%	5.22µM*
CN(Cc1ccccc1)C(=O)c1nc2ccccn2c1CN1CCC(N2CCOCC2)CC1	?	-13.6	-5.7%	3.4%	-2.1%	10.5%
CCOc1ccc(C(=O)CCC(=O)NCC(=O)Nc2c(C)cccc2C)cc1	2.7%	-2.3	?	-23.2%	2.2%	-22.3%
Cc1cc(C)c2nc(SCC(=O)N3CC(=O)Nc4ccccc43)c(C#N)cc2c1	-2.2%	-88.5*	13.1µM*	7.94µM*	21.7%	?
Nc1[nH]nc2nc(NCc3ccccc3)c3c(c12)CCN(Cc1ccccc1)C3	-0.4%	0.6	-27.9%	-22.9%	-1.9%	?
Cc1cc(-c2ccccc2)nnc1NCCN1CCOCC1	-5.6%	?	-1.8%	2.6%[8.37 µM]	2.8%	-17.8%
COc1cccc(/C=C2\SC(=O)N(CC(=O)NC3C=CS(=O)(=O)C3)C2=O)c1 (stereo unspecified)	-20.1%	-69.1*	?	1.9%	0.5%	11.7µM*
CC1(C(=O)Nc2cnc3ccccc3c2)CCN1C(=O)CC(c1ccccc1)c1ccccc1 (stereo unspecified)	·	-1.4	·	·	·	·
CCCCn1cnc2cc(C)c(C)cc21	8.9%	9.9	?	?	0.1%	0.0%
O=[N+]([O-])c1ccc(Oc2cccc(F)c2)c2ccncc12	-12.2%	-24.7	?	3.98µM*	-32.2%	·
CC(=O)NC(=S)Nc1ccccc1C(=O)NC1CCCCC1	4.3%	-1.5	-30.3%	2.1%	-2.6%	8.28µM*
Cc1ccc(S(=O)(=O)N(C)C)cc1NC(=O)CSc1nc2ccccc2c(=O)n1CC1CCCO1 (stereo unspecified)	2.9%	10.2	?	?	-9.7%	?
Cc1cc(NS(=O)(=O)c2ccc(NC(=O)/C=C/c3ccco3)cc2)nc(C)n1	3.98µM*	2.1	-8.9%	-3.1%	-0.7%	?

Screens: PubChem, National Center for Advancing Translational Sciences (NCATS)
